In PubChem BioAssay:
The source made the active and inactive calls.

Columns and labels:
Albumin (Bos taurus) = Albumin (Bos taurus) (UniProt P02769); experiment: compounds binding labelled BSA control protein – biochemical, small-molecule microarray, Alexa647 label, 635/667 nm fluorescence, artefact control for SMM control protein annotation, profiling panel (AID 1118); settings: BSA-A647 binding, fluorescence 635 nm, higher = more signal;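 also: score merges 667 nm emission intensity and signal-to-noise per printed compound spot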
[1] = probe aXIP binding to arrayed compounds – biochemical, NeuroSMM set, 635/667 nm fluorescence, primary screen (AID 1119); settings: small-molecule microarray, higher = more signal, called active from +8 up or from −8 down;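 also: probe is the protein aXip251-270 applied at 1 µg/mL to compound-printed slides; binding of probe to printed compounds measured as 667 nm fluorescence plus signal to noise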
[2] = probe aNOTCH3 binding on compound microarray – biochemical, small-molecule microarray, 635/667 nm fluorescence, primary screen (AID 1120); settings: higher = more signal;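 also: probe is a biotin-tagged antibody raised against NOTCH3 rather than NOTCH3 protein; score merges spot fluorescence near 667 nm with spot signal to noise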
[3] = probe aNOTCH2 binding on compound microarray – biochemical, small-molecule microarray, 635/667 nm fluorescence, primary screen (AID 1121); settings: higher = more signal;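 also: score merges feature fluorescence read at 667 nm with its signal to noise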
[4] = target: Carbonic anhydrase 2 (Homo sapiens) (UniProt P00918); experiment: compounds binding carbonic anhydrase 2 – biochemical, small-molecule microarray, Alexa647-labelled CAII, profiling panel (AID 1122); settings: CAII-A647 binding fluorescence, higher = more signal
[5] = COS7 lysate on small-molecule microarray, probe aHis, 635 nm (AID 1123); settings: COS7 cell lysate, fluorescence, higher = more signal;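 also: z-score combines 667nm fluorescence intensity with signal-to-noise per printed compound spot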
[6] = probe aLAP1 signal on lysate-treated microarray – cell lysate, small-molecule microarray, COS7 lysate, primary screen (AID 1124); settings: probe aLAP1, fluorescence, higher = more signal;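 also: lysate comes from COS7 cells expressing LAP1 and is applied at 0.3 µg/mL; score merges spot fluorescence near 667 nm with signal-to-noise over triplicate slides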
Sam68 (KHDRBS1) = experiment: compounds binding KHDRBS1 protein – biochemical, small-molecule microarray, 635 nm fluorescence, primary screen (AID 1125); settings: higher = more signal;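 also: score merges 667 nm channel intensity with signal to noise over triplicate slides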
[7] = system: Chordin-like protein 2 (CHRDL2); experiment: compounds binding chordin-like 2 – biochemical, small-molecule microarray, 635 nm fluorescence, primary screen (AID 1126); settings: fluorescence 635 nm, higher = more signal;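 also: printed compound slides probed with Chrdl2 protein at 4 µg/mL for 1 h at 4 C; score merges 667 nm emission intensity with signal to noise over three replicate slides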
[8] = target: Concanavalin-A (Canavalia ensiformis) (UniProt P02866); experiment: compounds binding concanavalin A lectin – biochemical, small-molecule microarray, Alexa647 label, 635 nm, artefact control for SMM control protein annotation, primary screen (AID 1127); settings: ConA-A647 binding fluorescence, higher = more signal;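 also: z combines 667 nm emission intensity with signal-to-noise across three replicate slides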
[9] = compounds binding Alexa647 anti-His antibody – biochemical, small-molecule microarray, 635 nm fluorescence, artefact control for SMM control protein annotation, primary screen (AID 1128); settings: higher = more signal;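 also: score merges feature fluorescence with signal-to-noise for each printed compound spot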
[10] = system: Human papillomavirus type 1a E7 protein (residues 1-88); experiment: HPV1a E7 small-molecule binders, primary screen, biochemical, small-molecule microarray, residues 1-88, 635 nm (AID 1129); settings: small-molecule microarray binding, fluorescence 635 nm; higher = more signal
[11] = target: Focal adhesion kinase 1 (Homo sapiens) (UniProt Q05397); experiment: PTK2 protein binding on printed compound slides – biochemical, small-molecule microarray, 635/667 nm fluorescence, BSA, DTT, primary screen (AID 1130); settings: 635 nm fluorescence, higher = more signal;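 also: composite of spot emission at 667 nm and signal to noise over triplicate slides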
[12] = system: Fibrinogen (Alexa647-labelled); experiment: Alexa647-fibrinogen binding to printed small molecules – biochemical, small-molecule microarray, 635/667 nm fluorescence, artefact control for SMM control-protein annotation, profiling panel (AID 1131); settings: fibrinogen-A647 binding fluorescence, higher = more signal;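 also: z-score merges 667 nm fluorescence with per-spot signal-to-noise over triplicate slides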
[13] = target: Follistatin (Homo sapiens) (UniProt P19883); experiment: FST protein binding to printed compounds – biochemical, small-molecule microarray, 635/667 nm fluorescence, primary screen (AID 1132); settings: 635 nm fluorescence, higher = more signal
[14] = target: Fibroblast growth factor 2 (Homo sapiens) (UniProt P09038); experiment: basic fibroblast growth factor binding to printed compounds – biochemical, small-molecule microarray, 635/667 nm fluorescence, primary screen (AID 1133); settings: FGF2, fluorescence 635/667, higher = more signal
[15] = JC-1 mitochondrial potential readout, lung cancer cells – cell-based, A549, JC-1 fluorescence, basal, 24 h, 100 nL, profiling panel (AID 1138); settings: higher = more signal;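 also: A549 lung adenocarcinoma cells under basal conditions with no added stimulus; test concentration not given here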
Lefty1 = Lefty1 protein binding to printed compounds – biochemical, small-molecule microarray, 635/667 nm fluorescence, primary screen (AID 1139); settings: fluorescence 635/667, higher = more signal
[16] = system: wheat germ agglutinin (Triticum aestivum), Alexa647-labelled; experiment: Alexa647-WGA lectin binding to printed small molecules – biochemical, small-molecule microarray, 635/667 nm fluorescence, artefact control for SMM control-protein annotation, profiling panel (AID 1140); settings: WGA-A647 binding, 635 nm fluorescence, higher = more signal;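 also: score merges 667 nm feature emission with signal to noise over triplicate slides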
[17] = target: Luciferin 4-monooxygenase (Photinus pyralis) (UniProt P08659); experiment: inhibition of purified Photinus pyralis luciferase – biochemical, luminescence, purified enzyme, 2006 set, primary screen (AID 1141); settings: purified firefly luciferase, SteadyGlo luminescence, 30 min; higher = more signal, called active from +8 up or from −8 down;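 also: cell-free assay with purified firefly luciferase at 100 ng per well in PBS; test concentration not given here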
Luciferin 4-monooxygenase (Photinus pyralis), sequence (P08659 whole entry, looked up): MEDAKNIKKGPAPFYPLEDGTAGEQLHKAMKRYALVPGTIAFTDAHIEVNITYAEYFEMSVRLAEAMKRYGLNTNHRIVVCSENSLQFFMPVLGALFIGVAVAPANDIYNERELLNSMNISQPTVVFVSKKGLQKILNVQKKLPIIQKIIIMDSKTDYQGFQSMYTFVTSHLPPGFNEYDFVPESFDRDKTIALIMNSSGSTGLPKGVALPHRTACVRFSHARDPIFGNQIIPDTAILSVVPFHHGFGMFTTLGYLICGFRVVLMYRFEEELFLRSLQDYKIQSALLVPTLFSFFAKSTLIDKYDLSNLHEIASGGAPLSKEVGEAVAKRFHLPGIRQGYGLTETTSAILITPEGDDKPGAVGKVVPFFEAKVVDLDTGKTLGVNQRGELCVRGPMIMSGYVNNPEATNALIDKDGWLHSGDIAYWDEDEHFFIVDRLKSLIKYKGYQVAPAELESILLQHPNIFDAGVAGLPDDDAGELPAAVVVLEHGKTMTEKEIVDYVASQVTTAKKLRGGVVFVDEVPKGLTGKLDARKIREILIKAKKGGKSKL

Concanavalin-A (Canavalia ensiformis), sequence (P02866 whole entry, looked up): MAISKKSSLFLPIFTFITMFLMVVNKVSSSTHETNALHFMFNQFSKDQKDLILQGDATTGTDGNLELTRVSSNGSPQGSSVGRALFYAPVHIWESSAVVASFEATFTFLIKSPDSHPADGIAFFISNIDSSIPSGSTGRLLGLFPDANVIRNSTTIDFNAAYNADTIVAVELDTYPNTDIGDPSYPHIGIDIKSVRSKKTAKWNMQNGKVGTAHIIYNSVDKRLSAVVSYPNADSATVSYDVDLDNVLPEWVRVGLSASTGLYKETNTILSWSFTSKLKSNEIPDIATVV
Albumin (Bos taurus), sequence (P02769 whole entry, looked up): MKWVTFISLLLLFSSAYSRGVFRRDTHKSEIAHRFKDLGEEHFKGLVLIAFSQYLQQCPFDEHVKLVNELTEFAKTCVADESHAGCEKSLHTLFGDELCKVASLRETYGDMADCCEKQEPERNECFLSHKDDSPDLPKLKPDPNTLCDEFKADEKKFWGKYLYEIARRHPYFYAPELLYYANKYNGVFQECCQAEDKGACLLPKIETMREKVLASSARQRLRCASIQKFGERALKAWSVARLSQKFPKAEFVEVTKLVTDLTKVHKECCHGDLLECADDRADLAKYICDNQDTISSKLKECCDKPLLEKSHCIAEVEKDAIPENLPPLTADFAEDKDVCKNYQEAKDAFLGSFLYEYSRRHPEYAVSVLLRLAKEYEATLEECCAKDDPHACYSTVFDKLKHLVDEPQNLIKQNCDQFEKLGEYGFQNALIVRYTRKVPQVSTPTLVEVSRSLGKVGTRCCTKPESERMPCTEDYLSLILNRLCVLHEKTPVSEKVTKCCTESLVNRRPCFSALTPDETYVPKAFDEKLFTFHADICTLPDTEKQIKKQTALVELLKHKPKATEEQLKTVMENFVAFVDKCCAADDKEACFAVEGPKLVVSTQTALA
Fibroblast growth factor 2 (Homo sapiens), sequence (P09038 whole entry, looked up): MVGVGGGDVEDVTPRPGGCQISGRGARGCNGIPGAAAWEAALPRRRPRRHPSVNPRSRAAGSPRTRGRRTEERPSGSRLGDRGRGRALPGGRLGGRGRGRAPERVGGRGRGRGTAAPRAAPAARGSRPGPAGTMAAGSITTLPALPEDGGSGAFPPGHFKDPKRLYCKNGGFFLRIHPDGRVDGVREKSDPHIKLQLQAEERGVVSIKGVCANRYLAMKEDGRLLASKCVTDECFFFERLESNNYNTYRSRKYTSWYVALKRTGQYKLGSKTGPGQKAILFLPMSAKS
Follistatin (Homo sapiens), sequence (P19883 whole entry, looked up): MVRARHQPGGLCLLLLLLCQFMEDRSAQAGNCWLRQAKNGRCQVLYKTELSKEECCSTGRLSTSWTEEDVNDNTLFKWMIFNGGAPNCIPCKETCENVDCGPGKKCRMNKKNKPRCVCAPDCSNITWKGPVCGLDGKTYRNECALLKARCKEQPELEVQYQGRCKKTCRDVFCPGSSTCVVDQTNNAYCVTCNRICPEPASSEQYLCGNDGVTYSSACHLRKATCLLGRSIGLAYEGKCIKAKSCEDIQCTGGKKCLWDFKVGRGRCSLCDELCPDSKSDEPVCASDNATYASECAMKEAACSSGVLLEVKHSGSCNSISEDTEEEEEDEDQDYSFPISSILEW
Focal adhesion kinase 1 (Homo sapiens), sequence (Q05397 whole entry, looked up): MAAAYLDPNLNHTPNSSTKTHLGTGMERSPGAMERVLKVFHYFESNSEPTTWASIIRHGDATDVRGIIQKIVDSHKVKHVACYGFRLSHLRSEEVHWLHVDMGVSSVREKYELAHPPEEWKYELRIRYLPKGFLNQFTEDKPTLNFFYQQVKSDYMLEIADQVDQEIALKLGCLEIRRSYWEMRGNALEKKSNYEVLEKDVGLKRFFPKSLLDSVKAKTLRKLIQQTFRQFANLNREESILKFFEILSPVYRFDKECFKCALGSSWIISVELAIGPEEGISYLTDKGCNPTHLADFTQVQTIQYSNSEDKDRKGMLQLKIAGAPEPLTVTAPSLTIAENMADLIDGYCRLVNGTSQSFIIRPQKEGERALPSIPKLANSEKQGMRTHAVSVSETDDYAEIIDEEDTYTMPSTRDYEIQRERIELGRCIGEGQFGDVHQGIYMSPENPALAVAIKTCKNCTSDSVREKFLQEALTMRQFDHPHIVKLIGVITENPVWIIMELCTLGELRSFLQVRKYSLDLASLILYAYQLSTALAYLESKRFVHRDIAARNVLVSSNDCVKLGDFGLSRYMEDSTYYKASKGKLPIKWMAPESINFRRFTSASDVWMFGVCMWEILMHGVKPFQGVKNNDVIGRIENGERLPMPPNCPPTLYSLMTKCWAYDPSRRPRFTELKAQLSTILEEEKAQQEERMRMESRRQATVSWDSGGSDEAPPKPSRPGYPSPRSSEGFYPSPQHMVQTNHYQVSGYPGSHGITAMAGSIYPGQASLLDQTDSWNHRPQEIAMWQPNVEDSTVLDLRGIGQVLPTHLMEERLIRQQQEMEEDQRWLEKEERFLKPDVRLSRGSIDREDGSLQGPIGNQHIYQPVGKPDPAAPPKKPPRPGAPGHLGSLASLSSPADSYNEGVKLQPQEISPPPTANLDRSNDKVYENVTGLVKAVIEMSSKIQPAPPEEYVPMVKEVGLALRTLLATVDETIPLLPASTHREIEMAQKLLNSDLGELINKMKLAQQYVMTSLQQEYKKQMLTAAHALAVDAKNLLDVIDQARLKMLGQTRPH

Compound	composite z-score (Albumin (Bos taurus))	composite Z-score [1]	composite z-score [2]	composite z-score [3]	composite z-score [4]	composite z-score [5]	composite z-score [6]	composite z-score (Sam68 (KHDRBS1))	composite z-score [7]	composite z-score [8]	composite z-score [9]	composite z-score [10]	composite z-score [11]	composite z-score [12]	composite z-score [13]	composite z-score [14]	z-score [15]	composite z-score (Lefty1)	composite z-score [16]	z-score [17]
C[C@H]1C2[C@H](Cc3ccccc3)NC(=O)[C@]23C(=O)NCC(=O)N2CCC[C@H]2C(=O)NC/C=C/CCC/C=C/C3[C@@H]2O[C@]12C (stereo not given in full)	-0.677	-0.695 (inactive)	-0.136	-0.179	-0.17	-0.18	0.053	-1.51	-0.143	-1.27	0.295	-1.28	-0.502	-0.489	-0.0491	-0.0881	-0.979	-0.0374	-0.704	-0.44 (inactive)
COc1ccc([C@H]2C[C@H]3C(Br)=C[C@@]2(CO)C(=O)[C@]32CO2)cc1	-0.613	-0.0805 (inactive)	-0.103	-0.0684	0.0574	-0.128	0.289	-0.318	0.282	0.178	-0.436	-0.99	0.125	0.281	-0.0737	-0.441	-0.592	-0.271	0.138	0.601 (inactive)
COc1ccc([Si](C)(C)[C@@H]2[C@@H](CCn3cc([C@H](O)c4ccccc4)nn3)O[C@]3(C(=O)N(Cc4cccc(N5CCC5=O)c4)c4ccccc43)[C@H]2C)cc1	-0.185	-0.0405 (inactive)	-0.152	-0.0598	-0.105	0.288	0.0413	-0.233	0.422	0.0651	0.963	0.227	-0.285	0.119	1.15	1.06	2.21	0.0197	0.187	0.258 (inactive)
CC#CC(=O)Oc1ccc(Br)cc1C=CC(=O)OCC	-0.107	1.39 (inactive)	0.144	-0.0529	0.18	0.942	0.158	0.582	0.103	0.269	-0.179	1.06	0.167	-0.382	0.233	-0.0698	-0.817	0.0606	0.665	-0.39 (inactive)
O=C1OCC=C[C@H]2OC34C=CCN(Cn5nnc6ccccc65)C(=O)[C@H]3N(CCCCCO)C(=O)[C@@H]4[C@@H]12 (stereo not given in full)	-0.552	0.177 (inactive)	-0.211	-0.108	0.9	1.34	0.435	-0.171	-1.87	-0.727	0.181	-0.185	-0.34	-0.566	-0.997	-0.846	-1.47	-0.992	1.25	0.365 (inactive)
C=CC[C@]1(C(N)=O)N=C(c2ccc(OCCCO)cc2)O[C@H]1c1ccccc1	0.34	0.15 (inactive)	-0.0284	0.102	0.779	0.916	-0.137	-0.188	0.204	0.721	1.3	1.08	0.784	0.691	0.482	0.17	-0.852	-0.664	0.417	0.004 (inactive)
O=C(O)[C@H]1C[C@H]2C(=O)N3CCC[C@H]3C(=O)N2[C@H]1c1ccc(O)cc1	-2.04	0.0047 (inactive)	-0.368	-0.176	0.545	0.193	0.107	-0.132	-1.49	0.298	0.0617	-0.94	-0.222	-1.83	-0.374	-0.879	1.62	-0.801	-0.842	-2.53 (inactive)
COCCOC(=O)N1C(=O)[C@@]2(c3cc(C#Cc4ccc(OC)cc4)ccc31)[C@H](c1ccc(O)cc1)N1[C@H](c3ccccc3)[C@H](c3ccccc3)OC(=O)[C@H]1[C@@H]2C(=O)Nc1nc2ccccc2s1	0.576	0.303 (inactive)	-0.0299	-0.124	0.537	1.54	-0.0159	1.3	0.0727	1.16	0.513	1.19	-0.0177	0.939	1.26	0.499	-2.06	0.617	0.649	-0.894 (inactive)
C=CC[C@@]1(C(=O)N2CCCCC2)N=C(c2ccc(OCCCO)cc2)O[C@@H]1c1ccccc1CN=[N+]=[N-]	0.866	-0.166 (inactive)	0.244	-0.0505	0.671	3.13	1.06	1.29	-0.602	1.04	2.75	1.27	0.398	1.02	1.37	0.288	-0.0114	0.484	0.768	-1.37 (inactive)
CCOC(=O)[C@H]1C/C=C/C[C@H](C(=O)OCC)C(=O)O[C@H]2[C@@H](OC)O[C@H](CO)[C@@H](OC(=O)c3ccc(Br)cc3)[C@@H]2OC1=O	0.184	0.38 (inactive)	0.037	-0.0956	0.397	0.306	0.435	-0.0942	0.406	0.205	0.272	0.189	0.143	0.223	1.06	1.06	2.47	0.31	0.329	-0.0361 (inactive)
CC(c1ccccc1)C(O)C1C=CC2C(=O)N(C)C(=O)C2N1NC(=O)OC(C)(C)C (stereo not given)	0.974	0.741 (inactive)	0.148	-0.0159	0.695	2.53	0.857	1.3	-0.338	1.12	0.79	1.21	0.235	1.03	0.696	0.0621	-0.422	-0.271	0.939	-0.934 (inactive)
